# Several values for one entry are separate records, joined by “and”; a condition that tells them apart may be missing. Identical values can stand only once. A number with no mark means an inactive call. Activity calls are given as the source filed them. Unless noted, calls follow the shape of the dose curve; as a rule, active = well fitted curve in the direction sought with a large enough effect; inconclusive = small, poorly fitted or top-dose-only effect, or another doubt; inactive = no such curve, though single readings can be large; an effect the other way counts as inactive or inconclusive.
# Tests used:
# [1] = Cell Viability - HepG2 (AID 433; calls by dose curve;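 also: potency is read from the fitted curve at half-maximal effect; cells exposed to compound for 40 hours; potency for ATP loss meaning cytotoxicity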); details: qHTS
# Method in brief: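 Read-out is luciferase-based quantitation of cellular ATP as a measure of viable HepG2 cells after 40 h treatment at 37 °C. Signal decrease is scaled between DMSO-only and 100 uM tamoxifen controls, with AC50 fitted by the Hill equation.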
# [2] = Cellular Toxicity (caspase-3) H-4-II-E (AID 663); details: H-4-II-E rat hepatoma, scaled: DMSO 0%, 100 µM tamoxifen 100%; at 92.2 µM (top of the series);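 also: cells exposed to compound for 16 hr before readout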
# Method in brief: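 Luminescence from caspase-cleaved aminoluciferin substrate, read 20 min after reagent addition, reports caspase 3/7 activation in rat H-4-II-E cells after 16 hr compound exposure. Normalized to DMSO (basal) and 100 uM tamoxifen (100%); AC50 from Hill fits.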
# [3] = biological target: Cytochrome P450 3A4 (Homo sapiens) (UniProt P08684); assay: qHTS Assay for Inhibitors and Substrates of Cytochrome P450 3A4 (AID 884); details: recombinant CYP3A4, Luciferin-PPXE luminescence; series mostly up to 57.1 µM; also: nearly all actives have a fitted effect of over 50% in size; also: potency is read from the fitted curve at half-maximal effect
# Cytochrome P450 3A4 (Homo sapiens), sequence (P08684 whole entry, looked up): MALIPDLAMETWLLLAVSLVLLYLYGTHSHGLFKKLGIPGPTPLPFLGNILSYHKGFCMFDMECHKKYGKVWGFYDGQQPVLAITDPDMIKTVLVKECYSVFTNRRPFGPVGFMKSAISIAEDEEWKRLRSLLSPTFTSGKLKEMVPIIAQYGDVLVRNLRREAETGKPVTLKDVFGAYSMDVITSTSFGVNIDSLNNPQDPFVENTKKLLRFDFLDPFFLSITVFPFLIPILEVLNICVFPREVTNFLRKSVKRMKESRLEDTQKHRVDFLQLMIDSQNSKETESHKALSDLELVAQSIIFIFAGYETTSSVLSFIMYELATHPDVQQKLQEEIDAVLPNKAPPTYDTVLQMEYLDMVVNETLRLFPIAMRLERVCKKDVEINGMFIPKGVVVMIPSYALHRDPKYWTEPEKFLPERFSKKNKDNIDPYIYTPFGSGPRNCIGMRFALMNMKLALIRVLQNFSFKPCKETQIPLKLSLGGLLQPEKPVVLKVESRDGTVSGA
# Method in brief: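 20 nM human CYP3A4 with 25 uM Luciferin-PPXE (at KM) in 200 mM KPO4, preincubated 10 min with compound; NADPH regeneration started a 60 min RT reaction. Luciferin detected by luminescence, normalized to 57 uM ketoconazole as full inhibition.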
# [4] = MultiTox-Fluor Cytotoxicity Assay - LYMP1-001 - Dead Cells (AID 946); details: LYMP1-001 lymphoblastoid cells, dead-cell protease fluorescence; series mostly up to 92.2 µM; also: potency is read from the fitted curve at half-maximal effect
# Method in brief: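 AC50 from Hill fit of concentration-response; data normalized to DMSO (basal) and 15 uM tetraoctylammonium bromide (100%). LYMP1-001 lymphoblastoid cells, 2500/well, 16 hr compound at 37 C; dead-cell protease fluorescence, Ex/Em 485/520.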
# [5] = MultiTox-Fluor Cytotoxicity Assay - LYMP1-001 - Live Cells (AID 947); details: LYMP1-001 lymphoblastoid cells, live-cell protease fluorescence viability; series mostly up to 92.2 µM; also: potency is read from the fitted curve at half-maximal effect
# [6] = MultiTox-Fluor Cytotoxicity Assay - LYMP1-002 - Dead Cells (AID 960); details: LYMP1-002 lymphoblastoid cells, dead-cell protease fluorescence; series mostly up to 46.1 µM; also: nearly all actives have a fitted effect of over 60% in size; also: potency is read from the fitted curve at half-maximal effect
# Method in brief: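 Human lymphoblastoid cells (LYMP1-002), 2500/well in complete medium, were exposed to compounds for 16 hr at 37 C. Dead-cell protease activity was read as bis-AAF-R110 fluorescence (Ex/Em 485/520), normalized to DMSO and 15 uM tetraoctylammonium bromide; AC50 from Hill fits.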
# [7] = Cell Viability - LYMP2-013 (AID 970); details: LYMP2-013 lymphoblastoid cells viability; series mostly up to 92.2 µM; also: nearly all actives have a fitted effect of over 55% in size; also: potency is read from the fitted curve at half-maximal effect
# Method in brief: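 Human lymphoblastoid cells, 2500/well, were preincubated 5 hr at 37 C, then treated with compounds for 24 hr at 37 C in complete medium. Intracellular ATP was read by CellTiter-Glo luminescence; AC50 from Hill-equation fits of concentration-response data.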
# [8] = Cell Viability - LYMP2-002 (AID 977); details: LYMP2-002 lymphoblastoid cell viability, qHTS; series mostly up to 92.2 µM; also: potency is read from the fitted curve at half-maximal effect
# Method in brief: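 Luminescent ATP readout (CellTiter-Glo, 30 min room temperature) after 24 h compound exposure at 37 C of a human lymphoblastoid line, 2500 cells/well. AC50 values derived by standard Hill fitting of qHTS concentration-response data.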
# [9] = Cell Viability - LYMP2-006 (AID 978); details: LYMP2-006 lymphoblastoid cell viability, qHTS; series mostly up to 92.2 µM; also: nearly all actives have a fitted effect of over 60% in size; also: potency is read from the fitted curve at half-maximal effect
# Method in brief: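 Cells are seeded at 2500 per well and rested 5 hr at 37 C. Compounds are added across a concentration series for 24 hr at 37 C, after which ATP is quantified by luciferase luminescence.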
# [10] = Cell Viability - LYMP2-010 (AID 981); details: LYMP2-010 lymphoblastoid cell viability, qHTS; series mostly up to 92.2 µM; also: nearly all actives have a fitted effect of over 55% in size; also: potency is read from the fitted curve at half-maximal effect
# Method in brief: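 Human lymphoblastoid LYMP2-010 cells (2500/well) were preincubated 5 hr at 37 C, then exposed to compounds for 24 hr at 37 C in complete medium. Intracellular ATP was measured by CellTiter-Glo luminescence after 30 min at room temperature; AC50 from Hill-fitted concentration-response.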
# [11] = Cell Viability - LYMP2-014 (AID 983); details: LYMP2-014 lymphoblastoid cells, viability qHTS; series mostly up to 92.2 µM; also: nearly all actives have a fitted effect of over 50% in size; also: potency is read from the fitted curve at half-maximal effect
# Method in brief: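 Human lymphoblastoid cells (2500/well) were pre-incubated 5 hr at 37 C, then exposed to compounds in complete medium for 24 hr at 37 C. Intracellular ATP was read by CellTiter-Glo luminescence after 30 min at room temperature; AC50 from Hill fits.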
# [12] = Cell Viability - LYMP2-022 (AID 987); details: LYMP2-022 lymphoblastoid cell viability; series mostly up to 92.2 µM; also: nearly all actives have a fitted effect of over 55% in size; also: potency is read from the fitted curve at half-maximal effect
# Method in brief: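 Human lymphoblastoid cells, 2500/well, preincubated 5 hr at 37 C, then exposed to compounds over a concentration range for 24 hr at 37 C in complete medium. Viability read as intracellular ATP by CellTiter-Glo luminescence after 30 min at room temperature; AC50 from Hill fits.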
# [13] = Cell Viability - LYMP2-024 (AID 988); details: LYMP2-024 lymphoblastoid cell viability; series mostly up to 92.2 µM; also: nearly all actives have a fitted effect of over 60% in size; also: potency is read from the fitted curve at half-maximal effect
# Method in brief: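 Human lymphoblastoid cells (2500/well) in complete medium were preincubated 5 hr at 37 C, then exposed to compounds for 24 hr at 37 C. Intracellular ATP was read by CellTiter-Glo luminescence; AC50 from Hill-equation fits of concentration-response data.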
# [14] = Cell Viability - LYMP2-026 (AID 989); details: LYMP2-026 lymphoblastoid cell viability, qHTS; series mostly up to 92.2 µM; also: nearly all actives have a fitted effect of over 50% in size; also: potency is read from the fitted curve at half-maximal effect
# Method in brief: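 Human lymphoblastoid cells (2500/well) in complete medium were preincubated 5 hr at 37 C, then exposed to compounds for 24 hr at 37 C. Cellular ATP was read by CellTiter-Glo luminescence; AC50 from Hill-equation fits of concentration-response data.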
# [15] = biological target: Estrogen receptor (Homo sapiens) (UniProt P03372); assay: qHTS assay for small molecule antagonists of estrogen receptor alpha signaling (AID 588513; active = well fitted curve in the direction sought with a large enough effect in the signal ratio, with a control signal flat, not every such curve was filed as active; inconclusive = small, poorly fitted or top-dose-only effect, or effect the other way, or a change in a side signal; inactive = no such curve, though single readings can be large or run the other way; the % refers to the signal ratio; also: potency is read from the fitted curve at half-maximal effect); details: ER-alpha-UAS-bla HEK293, beta-lactamase ratio, antagonist mode; series mostly up to 76.9 µM
# Estrogen receptor (Homo sapiens), sequence (P03372 whole entry, looked up): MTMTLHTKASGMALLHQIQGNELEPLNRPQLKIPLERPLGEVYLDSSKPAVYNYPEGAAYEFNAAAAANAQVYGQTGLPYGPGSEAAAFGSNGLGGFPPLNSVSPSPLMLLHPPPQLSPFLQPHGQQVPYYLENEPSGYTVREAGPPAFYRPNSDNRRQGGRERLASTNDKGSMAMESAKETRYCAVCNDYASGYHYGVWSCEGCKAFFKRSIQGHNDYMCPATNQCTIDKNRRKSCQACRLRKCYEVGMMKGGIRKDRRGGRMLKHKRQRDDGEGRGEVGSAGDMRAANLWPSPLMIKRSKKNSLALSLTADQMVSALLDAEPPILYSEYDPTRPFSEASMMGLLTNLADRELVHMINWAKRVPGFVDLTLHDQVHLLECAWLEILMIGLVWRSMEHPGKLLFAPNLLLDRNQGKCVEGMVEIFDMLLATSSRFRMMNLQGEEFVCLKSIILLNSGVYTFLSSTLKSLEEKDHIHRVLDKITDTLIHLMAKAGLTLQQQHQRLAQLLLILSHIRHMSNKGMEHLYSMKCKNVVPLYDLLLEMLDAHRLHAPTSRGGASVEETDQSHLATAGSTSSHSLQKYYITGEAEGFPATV
# Method in brief: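 Fluorescence from CCF4 substrate after 2 h at room temperature gave reporter activity; cells had been exposed to compound and 0.5nM 17-beta-estradiol for 18 h at 37 C. Hill-equation fitting yielded IC50 and maximal response.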
# [16] = biological target: Peroxisome proliferator-activated receptor delta (Homo sapiens) (UniProt Q03181); assay: qHTS assay for small molecule agonists of peroxisome proliferator-activated receptor delta signaling (AID 588534; calls by dose curve;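 also: 0% = DMSO basal wells and 100% = positive control agonist at 10 µM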); details: HEK293T PPARdelta-UAS-bla, beta-lactamase ratio, 18 h; series mostly up to 76.7 µM
# Peroxisome proliferator-activated receptor delta (Homo sapiens), sequence (Q03181 whole entry, looked up): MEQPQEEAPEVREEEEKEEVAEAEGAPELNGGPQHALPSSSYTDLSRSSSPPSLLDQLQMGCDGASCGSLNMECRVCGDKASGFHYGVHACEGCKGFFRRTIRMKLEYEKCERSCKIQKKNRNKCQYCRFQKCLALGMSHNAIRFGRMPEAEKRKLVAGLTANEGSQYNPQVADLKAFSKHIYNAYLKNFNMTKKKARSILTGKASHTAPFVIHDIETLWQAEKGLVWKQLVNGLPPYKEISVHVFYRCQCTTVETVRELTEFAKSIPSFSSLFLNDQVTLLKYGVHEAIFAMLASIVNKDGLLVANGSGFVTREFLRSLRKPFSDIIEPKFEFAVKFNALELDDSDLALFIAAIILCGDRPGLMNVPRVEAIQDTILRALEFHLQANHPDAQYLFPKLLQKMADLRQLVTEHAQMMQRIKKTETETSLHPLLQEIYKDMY
# Method in brief: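 Cell-based beta-lactamase reporter assay run in agonist mode: cells seeded and incubated 5 hrs at 37 C, compounds added and incubated 18 hrs at 37 C. CCF4 dye fluorescence read after 2 hrs at RT; EC50 and efficacy from Hill fits.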
# [17] = biological target: Vitamin D3 receptor (Homo sapiens) (UniProt P11473); assay: qHTS assay for small molecule agonists of vitamin D receptor signaling (AID 588543; calls by dose curve;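 also: 0% = DMSO basal and 100% = reference agonist control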); details: HEK293T VDR-UAS-bla, beta-lactamase ratio, 16 h; series mostly up to 76.8 µM
# Vitamin D3 receptor (Homo sapiens), sequence (P11473 whole entry, looked up): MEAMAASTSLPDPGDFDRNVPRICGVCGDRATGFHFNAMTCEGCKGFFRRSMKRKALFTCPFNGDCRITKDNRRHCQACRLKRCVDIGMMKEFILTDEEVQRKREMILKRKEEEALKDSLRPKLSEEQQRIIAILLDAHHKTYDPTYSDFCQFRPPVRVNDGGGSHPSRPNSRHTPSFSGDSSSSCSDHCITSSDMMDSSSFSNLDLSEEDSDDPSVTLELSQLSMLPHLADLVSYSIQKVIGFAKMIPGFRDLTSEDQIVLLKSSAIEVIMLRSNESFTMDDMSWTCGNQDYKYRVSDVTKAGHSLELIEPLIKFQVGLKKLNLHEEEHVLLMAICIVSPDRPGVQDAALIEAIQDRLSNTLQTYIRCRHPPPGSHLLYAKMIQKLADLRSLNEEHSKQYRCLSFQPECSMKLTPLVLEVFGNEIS
# Method in brief: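 Reporter cells (HEK293T, VDR-UAS-bla) were seeded in medium with 2% charcoal-stripped serum and incubated 5 h, then compounds in concentration series were added for 16 h at 37 °C. Stimulation was scaled between DMSO basal and 50 nM 1α,25-dihydroxyvitamin D3.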
# [18] = qHTS assay for cell viability of HEK293 cells (AID 743288); details: ATP luminescence (CellTiter-Glo), 18 h; max response: hits give low values; also: nearly all actives have a fitted effect of over 50% in size; also: potency is read from the fitted curve at half-maximal effect; as to max response: % is scaled to controls: 0 for no effect and ±100 for the full control effect
# Method in brief: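 HEK293 parental, 2,000 cells/well; ≥5 h pre-incubation 37 C; pintool compound addition; 18 h, 37 C; CellTiter-Glo 30 min RT; luminescence read.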
# [19] = qHTS assay for small molecule disruptors of the mitochondrial membrane potential - 1 hr assay (AID 651754; calls by dose curve; also: % is scaled to controls: 0 for no effect and ±100 for the full control effect; nearly all actives have a fitted effect of over 35% in size); details: series mostly up to 92.2 µM
# Method in brief: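 HepG2 cells, attached overnight at 37C, were exposed to compound or DMSO vehicle for 1 hr at 37C, 5% CO2, then stained with Mito-MPS dye for 30 min. Red aggregate versus green monomer fluorescence reports membrane potential.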
# [20] = biological target: Glucocorticoid receptor (Homo sapiens) (UniProt P04150); assay: GR-EFC Redistribution (AID 451; calls by dose curve; also: potency is read from the fitted curve at half-maximal effect); details: CHO-K1 GR-EFC translocation, beta-gal luminescence, 2 h
# Glucocorticoid receptor (Homo sapiens), sequence (P04150 whole entry, looked up, the tested form may be a part): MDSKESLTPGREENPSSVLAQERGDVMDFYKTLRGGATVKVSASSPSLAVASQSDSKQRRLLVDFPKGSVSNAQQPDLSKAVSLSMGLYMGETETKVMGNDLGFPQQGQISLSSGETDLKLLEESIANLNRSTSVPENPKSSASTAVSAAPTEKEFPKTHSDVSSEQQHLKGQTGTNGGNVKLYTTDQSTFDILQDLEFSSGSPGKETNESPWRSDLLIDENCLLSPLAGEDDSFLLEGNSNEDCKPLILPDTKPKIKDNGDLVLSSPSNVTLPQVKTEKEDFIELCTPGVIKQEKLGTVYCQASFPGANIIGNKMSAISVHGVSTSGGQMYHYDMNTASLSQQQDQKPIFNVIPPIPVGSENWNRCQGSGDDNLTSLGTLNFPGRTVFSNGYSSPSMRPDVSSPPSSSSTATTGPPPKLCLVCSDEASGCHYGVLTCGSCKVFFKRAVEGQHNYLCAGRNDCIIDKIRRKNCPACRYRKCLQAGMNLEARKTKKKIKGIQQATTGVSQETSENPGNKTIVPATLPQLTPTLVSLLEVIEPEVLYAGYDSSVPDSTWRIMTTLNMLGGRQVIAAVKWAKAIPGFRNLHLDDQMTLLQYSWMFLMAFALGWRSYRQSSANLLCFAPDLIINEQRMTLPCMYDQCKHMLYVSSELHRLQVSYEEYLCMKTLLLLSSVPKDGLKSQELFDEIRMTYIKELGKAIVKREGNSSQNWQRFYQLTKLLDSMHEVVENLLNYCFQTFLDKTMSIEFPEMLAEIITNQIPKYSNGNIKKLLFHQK
# Method in brief: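 CHO-K1 cells stably expressing nuclear-localized β-gal enzyme acceptor and GR fused C-terminally to the enzyme donor fragment; ligand-driven nuclear translocation restores β-gal by complementation. Compounds titrated up to 46 uM final, 2 h at 37 °C; luminescence read.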
structure (smiles),measurement,setting,value
C#CCO,Potency,[1],> 92 µM
same,caspase-3 activation,[2],0.354%
same,Potency,[3],inactive
same,Potency,[4],inactive
same,Potency,[5],inactive
same,Potency,[6],inactive
same,Potency,[7],inactive
same,Potency,[8],inactive
same,Potency,[9],inactive
same,Potency,[10],inactive
same,Potency,[11],inactive
same,Potency,[12],inactive
same,Potency,[13],inactive
same,Potency,[14],inactive
same,Potency,[15],inactive
same,outcome,[16],inactive
same,outcome,[17],inactive
same,max response,[18],-6.13%
O=[N+]([O-])c1cc(C(F)(F)F)cc([N+](=O)[O-])c1Cl,Potency,[1],> 92 µM
same,caspase-3 activation,[2],24.4%
same,Potency,[3],inactive
same,Potency,[4],inactive
same,Potency,[5],inactive
same,Potency,[6],inactive
same,Potency,[7],39.8 µM (active)
same,Potency,[8],31.6 µM (active)
same,Potency,[10],31.6 µM (active)
same,Potency,[11],50.1 µM (active)
same,Potency,[12],31.6 µM (active)
same,Potency,[13],31.6 µM (active)
same,Potency,[14],31.6 µM (active)
same,Potency,[15],inactive
same,outcome,[16],inactive
same,outcome,[17],inactive
same,Potency,[19],inactive
Oc1cc2c(cc1O)[C@H]1c3ccccc3CN[C@@H]1CC2,Potency,[20],> 46 µM
CCCCCCCCn1sccc1=O,caspase-3 activation,[2],-3.17%
same,Potency,[3],12.6 µM (active)
same,Potency,[4],12.6 µM (active)
same,Potency,[5],31.6 µM (active)
same,Potency,[6],5.01 µM (active)
same,Potency,[7],15.8 µM (active)
same,Potency,[8],6.31 µM (active)
same,Potency,[9],7.94 µM (active)
same,Potency,[10],2.51 µM (active)
same,Potency,[11],10 µM (active)
same,Potency,[12],2.51 µM (active)
same,Potency,[13],2.51 µM (active)
same,Potency,[14],3.98 µM (active)
same,Potency,[15],14.1 µM [inconclusive] (active)
same,outcome,[16],inactive
same,outcome,[17],inactive
c1ccc2cc3c(cc2c1)-c1cccc2cccc-3c12,Potency,[1],> 92 µM
same,caspase-3 activation,[2],0.959%
same,Potency,[3],inactive
same,Potency,[4],inactive
same,Potency,[5],inactive
same,Potency,[6],inactive
same,Potency,[7],inactive
same,Potency,[8],inactive
same,Potency,[9],inactive
same,Potency,[10],inactive
same,Potency,[11],inactive
same,Potency,[12],inactive
same,Potency,[13],inactive
same,Potency,[14],inactive
same,Potency,[15],inactive
same,Potency,[19],inactive
same,max response,[18],4.38% and -18.8%
N#CSCSC#N,Potency,[1],50.3 µM (active)
same,caspase-3 activation,[2],-3.87%
same,Potency,[3],inactive
same,Potency,[4],25.1 µM (active)
same,Potency,[5],39.8 µM (active)
same,Potency,[6],10 µM (active)
same,Potency,[7],6.31 µM (active)
same,Potency,[8],10 µM (active)
same,Potency,[9],12.6 µM (active)
same,Potency,[10],3.98 µM (active)
same,Potency,[11],7.94 µM (active)
same,Potency,[12],5.01 µM (active)
same,Potency,[13],3.98 µM (active)
same,Potency,[14],7.94 µM (active)
same,Potency,[19],inactive
same,Potency,[18],28.2 µM (active)

# Source: PubChem BioAssay (NCATS)
